PubChem BioAssay AID588689 (Southern Research Specialized Biocontainment Screening …, 2011)
The campaign covered roughly 340,000 compounds. About 1,000 (0.29%) were called active. Cut-off read from the data, not from the text of the source: inconclusive = inhibition above about 29% without an active follow-up result; inactive = below that. These entries were drawn from the full list. Potency and affinity values are given separately.

Molecular target: Genome polyprotein (Dengue virus type 2 (strain 16681-PDK53)) (UniProt P29991)
Experiment: Dengue-2 NS5 methyltransferase inhibitors, primary screen, biochemical, confirmation dose response (AID 588689)
Settings: Dengue-2 NS5 methyltransferase capping enzyme assay, at 25 µM, stronger effect = higher value
[1] = measured here: pilot screen replicate inhibition

Q: How did the inhibition turn out when `CC1=NN(c2ccc(Br)cc2)C(=O)/C1=C/c1cccs1` was run?
A: 22% (inactive)

Q: With `CC(=O)c1ccc(OC(=O)c2cccs2)cc1` as the compound, how does the inhibition read?
A: -2.4% (inactive)

Q: How did the inhibition turn out when `CCOc1cc(/C=C2/C(=O)N(c3ccccc3)N=C2C)ccc1OC(=O)c1cccs1` was run?
A: 8.81% (inactive)

Q: How did the inhibition turn out when `CC1=NN(c2ccccc2)C(=O)/C1=C/N(C)C` was run?
A: 2.35% (inactive)

Q: How did the inhibition turn out when `CC1=NN(c2ccccc2)C(=O)/C1=C\c1cc(C)n(-c2ccccc2)c1C` was run?
A: -4.02% (inactive)

Q: With `CC1=NN(c2ccccc2)C(=O)/C1=C/C=C/c1ccccc1` as the compound, how does the inhibition read?
A: 0.72% (inactive)

Q: With `CC1=NN(c2ccccc2)C(=O)/C1=C/c1ccc[nH]1` as the compound, how does the inhibition read?
A: -6.55% (inactive)

Q: `CC1=NN(c2ccccc2)C(=O)/C1=C\c1sccc1C` was tested. Which inhibition did it give?
A: 3.11% (inactive)

Q: How did the inhibition turn out when `COCCN(C(=O)COC(=O)C(c1ccccc1)c1ccccc1)c1c(N)n(Cc2ccccc2)c(=O)[nH]c1=O` was run?
A: 0% (inactive)

Q: For `CCC(C(=O)OCC(=O)N(C)c1c(N)n(Cc2ccccc2)c(=O)[nH]c1=O)c1ccccc1` (configuration not stated), which inhibition is on record?
A: -2.91% (inactive)

Q: Which inhibition does the source give for `COc1cccc(N2C(=O)Nc3ccc(Br)cc3C2(O)C(=O)NCCCOC(C)C)c1` (configuration not stated) here?
A: -4.76% (inactive)

Q: With `Cc1cc(C)c(C)c(S(=O)(=O)NCCN2CCOCC2)c1C` as the compound, how does the inhibition read?
A: 6.21% (inactive)

Q: Which inhibition does the source give for `COC(=O)c1ccc(CSC2=NC[C@@H]3[C@@H]4C(=O)N(C)C(=O)[C@@H]4[C@](C)(C(=O)OC)N23)cc1` here?
A: -0.66% (inactive)

Q: And the inhibition [1]?
A: 1.52%

Q: How did the inhibition turn out when `CCOc1ccc(C(=O)NCC(=O)NCCCSc2ccccc2)cc1OCC` was run?
A: -5.91% (inactive)

Q: With `CCOC(=O)N1CCN(CC(=O)c2ccc(O)c(C)c2O)CC1` as the compound, how does the inhibition read?
A: 0.45% (inactive)

Q: Which inhibition does the source give for `CC1=NN(c2ccccc2)C(=O)/C1=C\c1ccc(Br)s1` here?
A: -0.88% (inactive)

Q: For `COc1ccccc1/C=C1/C(=O)N(c2ccc([N+](=O)[O-])cc2)N=C1C`, which inhibition is on record?
A: 3.11% (inactive)

Q: With `CC1=NN(c2ccccc2)C(=O)/C1=C\N(O)c1ccccc1` as the compound, how does the inhibition read?
A: 1.98% (inactive)

Q: What about the inhibition [1] of the same compound?
A: -1.18%

Q: `CC1=NN(c2ccccc2)C(=O)/C1=C\c1cn(-c2ccccc2)nc1C` was tested. Which inhibition did it give?
A: 3.59% (inactive)

Q: Which inhibition does the source give for `COc1ccc(/C=C2/C(=O)N(c3ccccc3)N=C2C)cc1Br` here?
A: 18.3% (inactive)

Q: Which inhibition does the source give for `CC1=NN(c2ccccc2)C(=O)/C1=C\c1cc(C)n(C)c1C` here?
A: 0% (inactive)

Q: Which inhibition does the source give for `OCCC1CN(Cc2cc3c(cc2Cl)OCO3)CCN1Cc1ccccc1` (configuration not stated) here?
A: 1.46% (inactive)

Q: How did the inhibition turn out when `CCN(CC)S(=O)(=O)c1cc(NC(=O)CSc2nnc(N)s2)ccc1C` was run?
A: 0.37% (inactive)

Q: `COc1ccc(C(=O)NC(=S)Nc2cccnc2)cc1[N+](=O)[O-]` was tested. Which inhibition did it give?
A: 6.37% (inactive)

Q: Which inhibition does the source give for `CC(C)C(=O)NNS(=O)(=O)c1ccccc1[N+](=O)[O-]` here?
A: -1.48% (inactive)
